Assay outcomes as filed in PubChem BioAssay.
In the library only some 4% were active in any assay of this set; here they are far more common.
Rv3671c protease = inhibits the M. tuberculosis serine protease Rv3671c. inhibition, % at 5.96 µM. P9WHR9. AID 2606. 320,000 compounds, 0.048% hits; in the data active means inhibition above about 38%;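 further: extracellular domain of Rv3671c used as enzyme; 0% = enzyme with DMSO and 100% = no enzyme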
UGM FP inh = inhibitors of M. tuberculosis UDP-galactopyranose mutase. AID 504406. P9WIQ1. 320,000 compounds, 0.06% hits. inhibition, % at 10 µM. purified UGM, fluorescence polarization probe displacement; in the data active means inhibition above about 10%, passing the limit was not always enough
Target sequence (P9WIQ1 whole entry, looked up): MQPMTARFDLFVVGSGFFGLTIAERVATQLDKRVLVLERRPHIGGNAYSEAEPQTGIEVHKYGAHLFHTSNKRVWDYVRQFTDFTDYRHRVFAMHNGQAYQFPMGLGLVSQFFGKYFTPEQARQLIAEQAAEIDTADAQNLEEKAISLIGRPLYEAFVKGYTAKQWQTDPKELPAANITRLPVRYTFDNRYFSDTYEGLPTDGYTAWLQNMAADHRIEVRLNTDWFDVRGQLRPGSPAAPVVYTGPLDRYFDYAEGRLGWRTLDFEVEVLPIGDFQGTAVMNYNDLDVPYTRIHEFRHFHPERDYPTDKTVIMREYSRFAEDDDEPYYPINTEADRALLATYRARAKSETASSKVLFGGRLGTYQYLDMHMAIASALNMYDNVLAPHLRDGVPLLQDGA
FBA Mtb inh = inhibits M. tuberculosis FBA enzyme. 360,000 compounds, 2.3% hits. inhibition, % at 1 µM. purified M. tuberculosis FBA, fluorescence read-out. AID 588726. P9WQA3; in the data active means inhibition above about 27%;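 further: 0% = vehicle and 100% = reference inhibitor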
GDH-TPI inh = counter-screen for M. tuberculosis FBA inhibitors: GDH-TPI coupled enzymes. GDH-TPI coupled enzyme counterscreen, NADH absorbance. inhibition, % at 4.8 µM. 360,000 compounds, 1.2% hits. AID 588335; in the data active means inhibition above about 30%;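 further: 0% = DMSO wells and 100% = wells lacking the enzyme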
RecA splice inh = inhibitors of M. tuberculosis RecA intein splicing. P9WHJ3. cell-free RecA intein splicing, fluorescence. inhibition, % (test concentration not listed). 290,000 compounds, 0.75% hits. AID 2221; in the data active means inhibition above about 30%;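 further: 0% = vehicle wells and 100% = reference inhibitor control wells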
Mtb bLac sens = beta-lactam sensitization of Mtb H37Rv; M. tuberculosis H37Rv growth with meropenem, percent inhibition; inhibition, % at 25 µM; 330,000 compounds, 0.27% hits; call rule not given here;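 further: growth measured after seven days incubation then overnight dye step; 0% = bacteria only wells and 100% = bacteria with antibiotic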
Starred values were filed as active, the others as inactive; ? = inconclusive; . = no result shown; + = active, no number.

SMILES | Rv3671c protease | UGM FP inh | FBA Mtb inh | GDH-TPI inh | RecA splice inh | Mtb bLac sens
COc1ccc2sc(-c3ccc(N(C)C)cc3)c(C#CC(C)(C)O)c2c1 | 12 | 2 | + | 23 | . | .
CCc1cccc2c(/C=N/NC(=O)c3cccc(S(=O)(=O)Nc4ccccc4Cl)c3)c[nH]c12 | 11 | 1 | 4 | 37* | -1 | 47
c1ccc2c(N3CCOCC3)nc(-c3ccncc3)nc2c1 | 1 | -1 | -1 | 33* | 2 | 54
O=C(CN1C(=O)S/C(=C/c2cccs2)C1=O)N1CCOCC1 | 5 | 0 | 0 | 37* | -2 | -7
CCOC(=O)c1ccc(NC2=CC(=O)CC(c3ccco3)C2)cc1 (centres undefined) | 4 | -2 | 1 | 60* | 1 | 52
CN(C)c1ccc(/C=N/NC(=O)c2ccco2)cc1 | -6 | 3 | -3 | 47* | -3 | -3
CC1(C)CC[C@]2(C(=O)O)CC[C@]3(CO)C(=CCC4[C@@]5(C)C[C@H](O)[C@H](O)[C@@](C)(C(=O)O)C5CC[C@]43C)[C@@H]2C1 (some centres undefined) | 6 | -4 | 6 | 6 | . | 5
COC(=O)/C=C1\S/C(=N/N=C/c2ccco2)NC1=O | -1 | -4 | -8 | 33* | 0 | 91
COc1ccc(C(=O)Nc2ccc3[nH]c(-c4cccc(OC)c4)cc(=O)c3c2)cc1 | -2 | 2 | 9 | 13 | -6 | 35
COc1ccc(-c2noc(CCC(=O)N3CCN(c4cccc(F)c4)CC3)n2)cc1 | . | . | 2 | 8 | . | .
Cn1c(=O)c(N=O)c(N)n(Cc2ccccc2)c1=S | 15 | -2 | -1 | 32* | 11 | 0
O=C1Nc2ccccc2C1=Nc1ccc2[nH]c3ccccc3c2c1 | . | . | 41* | 18 | . | .
COc1cccc(-c2nc(-c3ccc4c(c3)NC(=O)CO4)cs2)c1 | -2 | -3 | 0 | -5 | 6 | 10
COc1cc(/C=C(/C#N)C(=O)NCc2ccccc2)cc(OC)c1OC | -1 | -1 | -1 | 50* | -3 | 3
CC(Oc1ccc2c(-c3ccccc3)cc(=O)oc2c1)C(=O)NCCN1CCOCC1 (centres undefined) | -9 | 2 | -2 | 21 | -3 | -9
COC(=O)Cc1c(C)c2ccc(OCC(=O)N3CCCC(C)C3)c(C)c2oc1=O (centres undefined) | -3 | 4 | 120* | 10 | 2 | -13
Cc1c(NC(=S)N/N=C/c2ccc([N+](=O)[O-])cc2O)c(=O)n(-c2ccccc2)n1C | 23 | 1 | -12 | 48* | -5 | 4
Cc1cccc(C(=O)NNC2=CC(=O)CC(C)(C)C2)c1O | 3 | 1 | 5 | 37* | -2 | 2
c1cn2c(-c3ccoc3)cncc2n1 | . | . | 26 | 3 | . | .
COc1ccc(CCn2c(=N)c(S(=O)(=O)c3ccccc3)cc3c(=O)n4ccccc4nc32)cc1 | -4 | -2 | 3 | -4 | 2 | -3
O=C(O)COc1ccc(/C=N/NC(=O)/C(=C/C=C/c2ccccc2)NC(=O)c2ccccc2)cc1 | -1 | 2 | 3 | 55* | 7 | 3
CC(/C=N/n1cnnc1)=C\c1ccco1 | -8 | -1 | 1 | 39* | 3 | 13
Cc1cccn2c(=O)c3cc(C(=O)NCCN4CCOCC4)c(=N)n(CCN4CCOCC4)c3nc12 | -3 | 3 | 151* | 11 | -32 | 5
Cc1cc(=O)n2c(nc3ccccc32)s1 | . | . | -2 | 5 | . | .
COc1cccc(-c2c(NC(=O)c3ccco3)oc3ccccc3c2=O)c1 | -1 | 3 | 0 | 24 | -3 | -2
SMILES | Rv3671c protease | UGM FP inh | FBA Mtb inh | GDH-TPI inh | RecA splice inh | Mtb bLac sens
CC(C)C(NC(=O)C1CCCCC1)C(=O)Nc1ccccn1 (centres undefined) | 1 | 2 | 1 | 6 | 1 | -2
COc1cc(C(C#N)N2CCC(c3ccccc3)=N2)ccc1O (centres undefined) | -7 | 2 | 1 | 36* | 1 | -8
CC(C)(C)C1CCC(=NNC(=O)c2cc3c(s2)CCCC3)CC1 (centres undefined) | -2 | -1 | 1 | 12 | 5 | 4
CCN1c2ccccc2-c2nc3ccccc3n2C1c1cccs1 (centres undefined) | 4 | 0 | + | 7 | -28 | ?
Cc1c(N=C2NN=C(c3c[nH]c4ccccc34)CS2)c(=O)n(-c2ccccc2)n1C | -3 | 0 | 0 | 50* | -1 | -3
O=C(Cn1cnc2ccccc2c1=O)Nc1ccccc1N1CCOCC1 | -4 | -2 | -2 | -7 | -4 | 4
C/C(=N\Nc1ccc(Cl)c(C(=O)O)c1)c1cc2ccccc2o1 | -4 | 0 | -1 | 31* | . | 1
Cc1cc(N)n(-c2ccc(Cl)cc2)n1 | -4 | 0 | -5 | 5 | 0 | -2
CC(Sc1nc2scc(-c3ccccc3)c2c(=O)[nH]1)C(=O)NC(N)=O (centres undefined) | 0 | 1 | -1 | 9 | 0 | -3
O=C(Nc1cc(SCCO)cc([N+](=O)[O-])c1)c1ccco1 | -2 | 3 | -2 | 8 | -2 | -1
CCOc1cc(/C=N\Nc2ncc(F)c(N3CCOCC3)n2)ccc1Oc1nc(Cl)ncc1F | 6 | -2 | -3 | 33* | 0 | 81
Cc1cc(C)n2nc(C(=O)NC(c3ccccc3)c3ccccc3)nc2n1 | 7 | 0 | 0 | 0 | 2 | 0
O=C1CC(C(=O)Nc2ccc(F)cc2)S/C(=N\N=C\c2ccco2)N1 (centres undefined) | -4 | 1 | 2 | 34* | -1 | 44
CCCCCOC(=O)c1c(N)n(CCOC)c2nc3ccccc3nc12 | -90 | 2 | + | 23 | -134 | 5
COc1ccccc1OCCOCCOc1c(C)cc(C)cc1Br | 5 | 5 | 0 | 2 | 3 | 1
Nc1ccc(/C=C/c2ccc3ncccc3c2)cc1 | 3 | -2 | -1 | 10 | -5 | 7
Cc1ccc(S(=O)(=O)n2[nH]c(=O)cc2N)cc1 | -6 | 0 | 6 | 14 | 1 | -5
Nc1nc(N)c2c(ccc3nccc32)[nH]1 | 8 | -4 | 114* | 21 | 18 | 0
O=C(N/N=C/c1cccc(Oc2ccccc2)c1)c1ccncc1 | -7 | -6 | -2 | 10 | 2 | 99
CNC(=O)c1cccn(Cc2cc(C(F)(F)F)cc(C(F)(F)F)c2)c1=O | 11 | 0 | 16 | 15 | 2 | 4
COC(=O)Cc1c(C)c2ccc(OCC(=O)NC3CCS(=O)(=O)C3)cc2oc1=O (centres undefined) | 1 | -1 | 140* | 7 | 0 | 9
COc1ccccc1/C=C\C=N\NC(=O)CCn1nnc2ccccc21 | -3 | -1 | 4 | 38* | 1 | 4
COCCCNC(=O)c1cc2c(=O)n3cccc(C)c3nc2n(C(C)C)c1=N | -1 | 1 | + | -1 | -408 | -4
Cc1ccc2cc(C3C(C#N)=C(N)Oc4c3ccc3cccnc43)c(=O)[nH]c2c1 (centres undefined) | 9 | -2 | 4 | 35* | -1 | 2
Cn1cccc1/C=N/n1c(-c2ccccc2)n[nH]c1=S | 1 | 5 | -4 | 33* | -4 | -9
